# Measured values from PubChem BioAssay (EPA / NIEHS).
# The source made the active and inactive calls. How the source made its calls: active means hit-call score of the fitted dose curve at least 0.9, where 1 is the maximum; inactive means score below 0.9.
# Assay: APR_HepG2_MitoMass_24hr: Apredica 24-hour HepG2 Assay for Mitochondrial Mass (AID 2282912)
# Settings: high-content imaging, actives raise or lower the signal
# How it was run: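 Endpoint is MitoTracker Red CMXRos (250 nM, 30 min, pre-fixation) intensity from 20x high-content imaging, nuclei located by Hoechst. Human HepG2 cells received ten concentrations from 0.39 to 200 uM in 0.5% DMSO for 24 hr, duplicate wells. Bidirectional fit relative to DMSO.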
Structure (SMILES),outcome,AC50
CC#C[C@]1(O)CC[C@H]2[C@@H]3CCC4=CC(=O)CCC4=C3[C@@H](c3ccc(N(C)C)cc3)C[C@@]21C,inactive,
CCOC(=O)CC(O)(CC(=O)OCC)C(=O)OCC,inactive,
CCCCCCCC(=O)O,inactive,
CC[C@H](c1ccc(O)cc1)[C@@H](CC)c1ccc(O)cc1,inactive,
O=c1c(-c2ccc(O)cc2)coc2cc(O)ccc12,inactive,
CCCCC(CC)COC(=O)CCCCC(=O)OCC(CC)CCCC (stereo unspecified),inactive,
CC(C)(C)c1cccc(C(C)(C)C)c1O,,96.1 µM (active)
CCCOc1sc(C(=O)N2CCC(c3cc(CN)ccc3F)CC2)c(C)c1Br,inactive,
NC(=O)N(O)[C@@H]1C=C[C@H](Oc2cccc(Oc3ccc(F)cc3)c2)C1,inactive,
NC(=O)N1C(=O)C(C(=O)c2cc(Cl)cs2)c2cc(F)c(Cl)cc21 (stereo unspecified),,107 µM (active)
Cc1cc(C)c(O)c(C)c1,inactive,
Nc1cccc2c(N)cccc12,inactive,
COCC(C)O (stereo unspecified),inactive,
c1ccc2c(c1)ccc1ccccc12,inactive,
CCCCC[C@H](O)CC(=O)CCc1ccc(O)c(OC)c1,inactive,
CC(C)CCCCCCOC(=O)CCCCC(=O)OCCCCCCC(C)C,inactive,

Structure (SMILES),outcome,AC50
O=C(/C=C/c1ccc(O)cc1)CC(=O)/C=C/c1ccc(O)cc1,,61 µM (active)
OCCC(F)(F)C(F)(F)C(F)(F)C(F)(F)C(F)(F)C(F)(F)C(F)(F)C(F)(F)F,,29.9 µM (active)
C#C[C@]1(O)CC[C@H]2[C@@H]3CCC4=CC(=O)CC[C@@H]4[C@H]3CC[C@@]21C,inactive,
CCc1nn(C2CCCCC2)c2cc(C3(C#N)CCC(C(=O)O)CC3)ccc12 (stereo unspecified),inactive,
OC1CCCCC1,inactive,
CCC(=C(c1ccc(O)cc1)c1ccc(OCCN(C)C)cc1)c1ccccc1,inactive,
CCc1ccc(CCOc2ccc(CC3SC(=O)NC3=O)cc2)nc1 (stereo unspecified),inactive,
CC(C)(C)c1ccc(O)c(C(C)(C)C)c1,inactive,
Oc1cccc(O)c1,inactive,
CN1CCN(c2ccccc2/C=C2\SCCN(c3ccc(Cl)c(Cl)c3)C2=O)CC1,inactive,
COC(=O)CCCCC(=O)OC,inactive,
COc1cc(CCC(=O)CC(=O)CCc2ccc(O)c(OC)c2)ccc1O,inactive,
COCC(C)OCC(C)O (stereo unspecified),inactive,
CCN(CC)CCNc1ccc(CNC=O)c2sc3ccc(OC)cc3c(=O)c12,,32.6 µM (active)
Cc1oc(-c2ccccc2)nc1CCOc1ccc(C[C@H](Nc2ccccc2C(=O)c2ccccc2)C(=O)O)cc1,inactive,
